{"source": "the supplement of paper PMC10338343", "note": "± gives the standard deviation. Whole data set: some 6,600 sequences, median “pre-steady-state target cleavage rate” near 0.07, cut for the highest 2% near 0.72. Shown is part of a subset that was picked to be rich in the highest values."}
{"tested_on": "MIWI (PIWIL1) piRISC loaded with Kctd7 piRNA (30 nt)", "test": "pre-steady-state target cleavage rate (min^-1); MIWI and MILI are mouse PIWI proteins and EfPiwi is from a freshwater sponge; tags in brackets are library labels; higher = faster piRNA-guided slicing of the target", "conditions": "guide: Kctd7 piRNA 5'p-UGUUAAUCUCUCAGAGAAGGUGACAGUGAU; auxiliary factor: 500 nM mouse GTSF1", "procedure": "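Cleave-'n-Seq: a library of target RNAs (target site embedded in constant flanks, ACAGCATTCCGCGTTAGTGATATCCG... 5' flank; DNA-blocked outside the site) at 0.1 nM was incubated with 1 nM active mouse MILI or MIWI piRISC (synthetic 5'-monophosphorylated piRNA guide) with or without 500 nM mouse GTSF1 at 33 °C for 1 min to 16 h. Uncleaved targets were sequenced and normalised to non-target controls, and the pooled three trials were fitted to a burst-and-steady-state model to give the pre-steady-state cleavage rate (min^-1; k3 is constrained to at most 1e-4). Sequence is the target site only; target names encode pairing extent (gX:gY) and contiguous / 1-mismatch / 2-mismatch / bulge geometry. Fits with R² ≤ 0 are excluded.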"}
{"sequence": "UUCACAGUCACCAUCUCUGAGAGAUUAACA", "pre-steady-state target cleavage rate": "0.747 ± 0.039"}
{"sequence": "UACAGUGUCACCUUCUGUGAGAGAUUAACA", "pre-steady-state target cleavage rate": "0.662 ± 0.028"}
{"sequence": "AUGUCUGUCACCUUCUCUGAGAGAUUAACA", "pre-steady-state target cleavage rate": "0.604 ± 0.024"}
{"sequence": "UUCACUAGUCACCUUCUCUGAGAGAUUAACA", "pre-steady-state target cleavage rate": "0.708 ± 0.032"}
{"sequence": "AUCACUCUCACCUUCUCUGAGAGAUUAUGA", "pre-steady-state target cleavage rate": "0.049 ± 0.018"}
{"sequence": "UAGUGACAGUGCUUCUCUGAGAGUUUAACA", "pre-steady-state target cleavage rate": "0.00896 ± 0.0024"}
{"sequence": "AUCACUGUCACUUCUCUGAGAGAUUAACA", "pre-steady-state target cleavage rate": "0.628 ± 0.044"}
{"sequence": "UACACUGUGACCUUGUCUGAGAGAUUAACA", "pre-steady-state target cleavage rate": "0.0711 ± 0.013"}
{"sequence": "UAGUGUGUCACCUACUCUGAGAGAUUAACA", "pre-steady-state target cleavage rate": "0.598 ± 0.054"}
{"sequence": "AGCACUGUCACCUUCUCUGAGAGAUUAACA", "pre-steady-state target cleavage rate": "0.765 ± 0.044"}
{"sequence": "UACACUGUCAACCUUCUCUGAGAGAUUAACA", "pre-steady-state target cleavage rate": "0.193 ± 0.016"}
{"sequence": "UAGACUGUCAGCCUUCUCUGAGAGAUUAACA", "pre-steady-state target cleavage rate": "0.231 ± 0.024"}
{"sequence": "UAGUGAGUCACCUUGCUCUGAGAGAUUAACA", "pre-steady-state target cleavage rate": "0.332 ± 0.07"}
{"sequence": "AUCACUGUCACCAUUCUCUGAGAGAUUAACA", "pre-steady-state target cleavage rate": "0.741 ± 0.036"}
{"sequence": "UAGACUGUCACCUUCUCUGUGAGAUUUUGA", "pre-steady-state target cleavage rate": "0.0048 ± 0.0033"}
{"sequence": "UAGUGACAGUCCUUACUCUGAGAGAUUAACA", "pre-steady-state target cleavage rate": "0.0326 ± 0.0043"}
{"sequence": "UACCACUGUCACCUUCUCUGAGAGAUUAACA", "pre-steady-state target cleavage rate": "0.773 ± 0.044"}
{"sequence": "UUCACUGUCACCUAGUCUGAGAGAUUUUGA", "pre-steady-state target cleavage rate": "0.111 ± 0.03"}
{"sequence": "UAGAAUGUCACCUUCUCUGAGAGAUUAACA", "pre-steady-state target cleavage rate": "0.652 ± 0.038"}
{"sequence": "UACACUCGUCACCUUCUCUGAGAGAUUAACA", "pre-steady-state target cleavage rate": "0.77 ± 0.035"}
{"sequence": "UAGUGACAGUGGUUUCUGAGAGAUUAACA", "pre-steady-state target cleavage rate": "< 0.0001"}
{"sequence": "UUCACUGUCACCUUCUCUCAGAGAUUUACA", "pre-steady-state target cleavage rate": "0.0958 ± 0.015"}
{"sequence": "UAGUGAGUCAGCCUUCUCUGAGAGAUUAACA", "pre-steady-state target cleavage rate": "0.176 ± 0.02"}
{"sequence": "UUCACUGCUCACCUUCUCUGAGAGAUUAACA", "pre-steady-state target cleavage rate": "0.669 ± 0.044"}
{"sequence": "UAGACUGUCACCUUCUCUGUGACAUUAACA", "pre-steady-state target cleavage rate": "0.0186 ± 0.0033"}
{"sequence": "AUCCCUGUCACCUUCUCUGAGAGAUUAACA", "pre-steady-state target cleavage rate": "0.644 ± 0.051"}
{"sequence": "AUCACUGUCACCUCCUCUGAGAGAUUAACA", "pre-steady-state target cleavage rate": "0.802 ± 0.033"}
{"sequence": "AUCUCUGUCACCUUCUCAGAGAGAUUAACA", "pre-steady-state target cleavage rate": "0.245 ± 0.024"}
{"sequence": "UAGACUGUCACCUUCUCUGAGAGAUUUACA", "pre-steady-state target cleavage rate": "0.369 ± 0.049"}
{"sequence": "UAGACUCGUCACCUUCUCUGAGAGAUUAACA", "pre-steady-state target cleavage rate": "0.687 ± 0.041"}
{"sequence": "UAGUCUGUCACCUUCUCUGAGAGAUUAGACA", "pre-steady-state target cleavage rate": "0.138 ± 0.041"}
{"sequence": "UAGUCUGUCACCUUCUCUGAGACAUUAUCA", "pre-steady-state target cleavage rate": "0.0172 ± 0.0056"}
{"sequence": "UUCACUGUCACCUUUUCUGAGAGAUUAACA", "pre-steady-state target cleavage rate": "0.679 ± 0.028"}
{"sequence": "UUCACUGGUCACCUUCUCUGAGAGAUUAACA", "pre-steady-state target cleavage rate": "0.652 ± 0.034"}
{"sequence": "UAGUGACUGACCUUCUCUGAGAGAUUAUGA", "pre-steady-state target cleavage rate": "0.00985 ± 0.0048"}
{"sequence": "UAGAGUGACACCUUCUCUGAGAGAUUAACA", "pre-steady-state target cleavage rate": "0.55 ± 0.023"}
{"sequence": "UACAGUGUCACCUUCUCUGAGUGAUUAACA", "pre-steady-state target cleavage rate": "0.0377 ± 0.0077"}
{"sequence": "UACUCUGUCACCUUCUGUGAGAGAUUAACA", "pre-steady-state target cleavage rate": "0.533 ± 0.025"}
{"sequence": "AUCACUGUCACCUUCUCUGAGGGAUUAACA", "pre-steady-state target cleavage rate": "0.75 ± 0.041"}
{"sequence": "AUCGCUGUCACCUUCUCUGAGAGAUUAACA", "pre-steady-state target cleavage rate": "0.825 ± 0.042"}
{"sequence": "UAGACUGUCACCUUCUCUGAGAGAUAAUCA", "pre-steady-state target cleavage rate": "0.0918 ± 0.018"}
{"sequence": "UACAGUGUCACCUUCUCUGAGAGAUUAACA", "pre-steady-state target cleavage rate": "0.663 ± 0.034"}
{"sequence": "UUCACUGUCACCUUCUCUGUGAGAUUUACA", "pre-steady-state target cleavage rate": "0.158 ± 0.027"}
{"sequence": "UAGUGACACACCUUCACUGAGAGAUAAACA", "pre-steady-state target cleavage rate": "0.112 ± 0.022"}
{"sequence": "AUCACUGUCACCAUCUCUGUGAGAUUAACA", "pre-steady-state target cleavage rate": "0.259 ± 0.021"}
{"sequence": "UAGUGACAGUGUUUCUCUGAGAGAUUAACA", "pre-steady-state target cleavage rate": "0.00493 ± 0.0019"}
{"sequence": "UUCACUGUCACCUUCUCUGAGUAGAUUAACA", "pre-steady-state target cleavage rate": "0.0213 ± 0.0063"}
{"sequence": "AUCAGACUCACCUUCUCUGAGAGAUUAAGA", "pre-steady-state target cleavage rate": "0.159 ± 0.028"}
{"sequence": "UACACUGUCACCUUUCUCUGAGAGAUUAACA", "pre-steady-state target cleavage rate": "0.575 ± 0.029"}
{"sequence": "UAGACUGUCACCUUCUCUGAGGAUUAACA", "pre-steady-state target cleavage rate": "0.00433 ± 0.0033"}
{"sequence": "AUCACUGUCACCUUGUCUGAGAGAUUUUGA", "pre-steady-state target cleavage rate": "1.4 ± 0.36"}
{"sequence": "UUCACUGUCGCCUUCUCUGAGAGAUUAACA", "pre-steady-state target cleavage rate": "0.665 ± 0.043"}
{"sequence": "UUCACUGUCAACUUCUCUGAGAGAUUAACA", "pre-steady-state target cleavage rate": "0.668 ± 0.028"}
{"sequence": "AUCACUGCUCACCUUCUCUGAGAGAUUAACA", "pre-steady-state target cleavage rate": "0.8 ± 0.051"}
{"sequence": "AUCACUGUCACCUUUCUCUGAGAGAUUAACA", "pre-steady-state target cleavage rate": "0.599 ± 0.034"}
{"sequence": "AUCACUGAGACCUUCUCUGAGAGAUUAAGA", "pre-steady-state target cleavage rate": "0.17 ± 0.033"}
{"sequence": "UACACUGUCGACCUUCUCUGAGAGAUUAACA", "pre-steady-state target cleavage rate": "0.229 ± 0.026"}
{"sequence": "UACACGUGUCACCUUCUCUGAGAGAUUAACA", "pre-steady-state target cleavage rate": "0.563 ± 0.026"}
{"sequence": "AUCUACUGUCACCUUCUCUGAGAGAUUAACA", "pre-steady-state target cleavage rate": "0.719 ± 0.041"}
{"sequence": "UAGACUGUCACCUGCUCUGAGAGAUUAACA", "pre-steady-state target cleavage rate": "0.77 ± 0.043"}
{"sequence": "UAGACUGUCGCCUUCUCUGAGAGAUUAACA", "pre-steady-state target cleavage rate": "0.822 ± 0.064"}
{"sequence": "UAGACUGUCACCUUCUCUGAGAGAUUAAA", "pre-steady-state target cleavage rate": "0.141 ± 0.018"}
{"sequence": "UAGUGAGUCACCUUCACUGAGAGAUUUUGA", "pre-steady-state target cleavage rate": "0.0525 ± 0.017"}
{"sequence": "UAGUGACUCACCAUCUCUGAGAGUUUAACA", "pre-steady-state target cleavage rate": "0.173 ± 0.035"}
{"sequence": "UAGUGACACACCUUCUCUGAGUGAAUAACA", "pre-steady-state target cleavage rate": "0.00377 ± 0.0036"}
{"sequence": "AUCAGUGUCAGCUUCUCUGAGAGAUUAACA", "pre-steady-state target cleavage rate": "0.734 ± 0.034"}
{"sequence": "UAGUCUGUCACCUUCUGUGAGAGAUAAACA", "pre-steady-state target cleavage rate": "0.0539 ± 0.0081"}
{"sequence": "UAGUGACUCACGUUCUCUGAGAGAUAAACA", "pre-steady-state target cleavage rate": "0.119 ± 0.022"}
{"sequence": "UUCACUGUCACCUUACUCUGAGAGAUUAACA", "pre-steady-state target cleavage rate": "0.522 ± 0.026"}
{"sequence": "UAGUCUGUCACCUUCUCUGAGACAUAAACA", "pre-steady-state target cleavage rate": "0.0237 ± 0.0074"}
{"sequence": "UAGACUGUGACCAUCUCUGAGAGAUUAACA", "pre-steady-state target cleavage rate": "0.359 ± 0.025"}
{"sequence": "AUCACUGUCACCUUCACUGAGAGAUUUACA", "pre-steady-state target cleavage rate": "0.511 ± 0.082"}
